According to PubChem BioAssay:
Inconclusive results are not listed. The source made the active and inactive calls. Unless noted, cut-off not given; nearly all actives show AC50 up to about 26 µM.

Assay: viability loss in pontine glioma line – cell-based, SU-DIPG-XXV, MIPE5.0, CellTiter-Glo, qHTS, dose response (AID 1347065);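 further: cells exposed to compound for 48 hours before ATP readout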
Settings: CellTiter-Glo ATP luminescence

Row | Compound | outcome | AC50
1 | COc1ccc(/C=C/C(=O)Nc2ccccc2C(=O)O)cc1OC | inactive | 
2 | COC(=O)[C@H](c1ccccc1Cl)N1CCc2sccc2C1 | inactive | 
3 | CS(=O)(=O)c1ccc(C2=C(c3ccccc3)C(=O)OC2)cc1 | inactive | 
4 | CN(C)c1nc(N(C)C)nc(N(C)C)n1 | inactive | 
5 | CC1=C(/C=C/C(C)=C/C=C/C(C)=C\C(=O)O)C(C)(C)CCC1 |  | 6.61 µM (active)
6 | CCc1ccc(CCOc2ccc(CC3SC(=O)NC3=O)cc2)nc1 (stereo unspecified) | inactive | 
7 | CC(C(=O)O)c1ccc(-c2ccccc2)c(F)c1 (stereo unspecified) | inactive | 
8 | C[C@H]1COc2c(N3CCN(C)CC3)c(F)cc3c(=O)c(C(=O)O)cn1c23 | inactive | 
9 | Nc1ncnc2c1ncn2[C@@H]1O[C@H](CO)[C@@H](O)[C@@H]1O | inactive | 

Assay: SU-DIPG-VI glioma cell viability, MIPE4.0 library, CellTiter-Glo luminescence, qHTS (AID 1347066; cut-off not given, nearly all actives have AC50 up to about 30 µM;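 further: cells exposed to compound for 48 hours before readout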)
Settings: CellTiter-Glo ATP luminescence

Row | Compound | outcome
10 | COC(=O)[C@H](c1ccccc1Cl)N1CCc2sccc2C1 | inactive
11 | CS(=O)(=O)c1ccc(C2=C(c3ccccc3)C(=O)OC2)cc1 | inactive
12 | CC1=C(/C=C/C(C)=C/C=C/C(C)=C\C(=O)O)C(C)(C)CCC1 | inactive
13 | CCc1ccc(CCOc2ccc(CC3SC(=O)NC3=O)cc2)nc1 (stereo unspecified) | inactive
14 | CC(C(=O)O)c1ccc(-c2ccccc2)c(F)c1 (stereo unspecified) | inactive
15 | CC[C@H]1OC(=O)[C@H](C)[C@@H](O[C@H]2C[C@@](C)(OC)[C@@H](O)[C@H](C)O2)[C@H](C)[C@@H](O[C@@H]2O[C@H](C)C[C@H](N(C)C)[C@H]2O)[C@](C)(OC)C[C@@H](C)C(=O)[C@H](C)[C@@H](O)[C@]1(C)O | inactive
16 | C[C@H]1COc2c(N3CCN(C)CC3)c(F)cc3c(=O)c(C(=O)O)cn1c23 | inactive
